This is an account of results in PubChem BioAssay (NCATS).

Inconclusive results are not listed. The source made the active and inactive calls.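 How the source made its calls, unless noted: active means compounds whose dose series gives a full or clear partial fitted curve of increased nuclear translocation; inconclusive means weak partial curve or effect only at the top dose; inactive means no dose-dependent translocation response.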 Some results are limits rather than exact numbers.

Chain of Glucocorticoid receptor (Homo sapiens) (P04150 whole entry, looked up): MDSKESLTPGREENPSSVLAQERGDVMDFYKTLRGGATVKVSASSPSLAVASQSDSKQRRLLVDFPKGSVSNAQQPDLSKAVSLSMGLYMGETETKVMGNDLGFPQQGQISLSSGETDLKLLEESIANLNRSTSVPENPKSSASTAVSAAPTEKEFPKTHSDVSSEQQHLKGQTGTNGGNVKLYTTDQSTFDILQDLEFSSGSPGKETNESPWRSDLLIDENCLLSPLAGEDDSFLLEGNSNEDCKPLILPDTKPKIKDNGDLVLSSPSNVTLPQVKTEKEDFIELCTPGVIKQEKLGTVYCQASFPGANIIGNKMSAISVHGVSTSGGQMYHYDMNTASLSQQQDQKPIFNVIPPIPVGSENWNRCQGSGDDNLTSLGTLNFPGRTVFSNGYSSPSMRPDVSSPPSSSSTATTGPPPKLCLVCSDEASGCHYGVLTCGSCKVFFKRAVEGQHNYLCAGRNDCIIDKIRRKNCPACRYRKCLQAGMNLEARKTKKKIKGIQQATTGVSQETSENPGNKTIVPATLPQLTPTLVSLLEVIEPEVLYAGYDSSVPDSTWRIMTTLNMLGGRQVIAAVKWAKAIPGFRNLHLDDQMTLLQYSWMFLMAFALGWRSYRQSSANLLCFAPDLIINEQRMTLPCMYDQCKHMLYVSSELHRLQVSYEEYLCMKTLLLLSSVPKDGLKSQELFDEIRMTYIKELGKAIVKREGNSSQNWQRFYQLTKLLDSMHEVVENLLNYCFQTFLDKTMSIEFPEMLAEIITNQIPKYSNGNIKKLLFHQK

Test system in the first experiment: not listed separately
Put plainly: Stat Signaling Pathway (AID 446; active means well fitted curve in either direction with a large enough effect, not every such curve was filed as active;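 further: ME-180 cervical cancer cells given 40 pM IL-6 alongside compound; SIE-controlled beta-lactamase reporter measured as 460/530 nm FRET emission ratio; on the % scale 0 is the no-effect control and ±100 the full control effect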). Particulars: ME-180 (cervical carcinoma) SIE beta-lactamase reporter, IL-6 stimulated, 5 h; at 17.2 µM (top of the series) unless noted. The gist of the method: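 Overnight-plated ME-180 cells bearing a STAT Inducible Element beta-lactamase reporter; 5 h co-exposure to compound and 40 pM IL-6; values normalized to 300 pM IL-6 and 125 nM JAK inhibitor controls.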
Turning to `C=C(C)C1Cc2c(C)nn(-c3nc(C)cc(C)n3)c2C1` (stereo not drawn), the activity, negative = inhibition is 0.182% (inactive).

Take `CCOC(=O)c1cc2c(=O)n3cccc(C)c3nc2n(Cc2cccnc2)c1=N`: the activity, negative = inhibition was 12% (inactive).

For the molecule `CN(C)/C=C1\N=C(c2cccs2)OC1=O`, the activity, negative = inhibition is 13.9% (inactive).

For the molecule `COc1ccccc1Cn1c2nc3ccccc3nc2c2c(=O)n(CC(C)C)cnc21`, the activity, negative = inhibition was -12.8% (inactive).

As to `O=C(CNC1=NCCC1)c1ccc2c(c1)OCCO2`, the activity, negative = inhibition is -3.23% (inactive).

As to `COc1cccc(C2/C(=C(/O)c3cnn(-c4ccccc4)c3C)C(=O)C(=O)N2CCN(C)C)c1OC` (stereo not drawn), the activity, negative = inhibition is 3.83% (inactive).

With `Clc1ccc(COc2ccccn2)c(Cl)c1`, the activity, negative = inhibition is 15.3% (inactive).

For the molecule `CCCNC1=C(C)C(=O)CC1`, the activity, negative = inhibition was 0.709% (inactive).

For `Cc1nc(N2CCOCC2)c(C#N)c2c1COC(C)(C)C2`, the activity, negative = inhibition was 7.32% (inactive).

On to `COc1ccc(C(=O)N2CCC(N3CCN(c4ccccc4)CC3)CC2)cc1OC`, for which the activity, negative = inhibition was -1.54% (inactive).

On to `COc1ccc(CNC(=O)[C@H](C)NC(=O)C2CCN(S(=O)(=O)c3ccc(C)cc3)CC2)cc1`, for which the activity, negative = inhibition was 2.4% (inactive).

Take `Cc1cc(C)c(C#N)c(SCC(=O)NC2CC2)n1`: the activity, negative = inhibition was 8.05% (inactive).

Take `CC1(C2(O)CC(c3ccccc3)ON2)CCCCC1` (stereo not drawn): the activity, negative = inhibition was -1.99% (inactive).

As to `CCOC(=O)CNC(=O)CCCCCC(=O)NCC(=O)OCC`, the activity, negative = inhibition was 7.81% (inactive).

As to `Clc1cccc(-c2nn3c(COc4ccccc4)nnc3s2)c1`, the activity, negative = inhibition is 17.5% (inactive).

As to `CCN1C(=O)CC(N2CCN(c3ccc(OC)cc3)CC2)C1=O` (stereo not drawn), the activity, negative = inhibition was 1.34% (inactive).

Regarding `CC(C)C1Cc2c(C#N)c(N)sc(=S)c2CO1` (stereo not drawn), the activity, negative = inhibition was 1.85% (inactive).

`COc1ccc(N2C(=O)CC(N(Cc3ccc(S(N)(=O)=O)cc3)C(C)=O)C2=O)cc1` (stereo not drawn): the activity, negative = inhibition was 2.66% (inactive).

As for `N#Cc1c(N2CCOCC2)nc(-c2ccco2)c2c1CCCC2`, the activity, negative = inhibition was 4.59% (inactive).

With `Cc1ccc(-c2nn(C)c(=O)c3ccccc23)cc1CNC(=O)CSc1nc2ccccc2o1`, the activity, negative = inhibition is -16.9% (inactive).

For `Cn1c(=O)c2c(nc(Br)n2CCSc2ncccn2)n(C)c1=O`, the activity, negative = inhibition is -0.734% (inactive).

On to `CCCCCC(=O)N1CC2(CC)CN(C(=O)CCCCC)CC(CC)(C1)C2=O`, for which the activity, negative = inhibition was 4.63% (inactive).

In the case of `Cn1c(SCC(=O)N2CCOCC2)nnc1-c1cccc(NC(=O)c2ccccc2F)c1`, the activity, negative = inhibition was 12% (inactive).

The next experiment has as its target Glucocorticoid receptor (Homo sapiens) (UniProt P04150). Put plainly: GR-GFP Redistribution (AID 450). Further: potency means the concentration at half of the fitted maximal effect. Particulars: U2OS GR-GFP nuclear translocation, laser cytometry, 2 h; series mostly up to 20.6 µM.
For `COc1ccccc1C1/C(=C(/O)c2ccc(C)cc2)C(=O)C(=O)N1CCN1CCOCC1` (stereo not drawn), the Potency was > 20.6 µM (inactive).

On to `CN1CCc2c(n(CC(O)CN3C(=O)c4ccccc4S3(=O)=O)c3ccccc23)C1=O` (stereo not drawn), for which the Potency was > 20.6 µM (inactive).

On to `COc1ccc(CN(C)CCc2ccccn2)c(OC)c1OC`, for which the Potency is > 20.6 µM (inactive).

Take `CCN(CC)S(=O)(=O)c1ccc2c(c1)c(C(=O)O)cn2C`: the Potency was > 20.6 µM (inactive).

Consider `N#Cc1nc(-c2ccc(F)cc2)oc1N1CCCC1`, for which the Potency is > 20.6 µM (inactive).

With `Cc1nc(SCC(=O)Nc2ccc3c(c2)OCO3)c(C#N)c2c1CCCC2`, the Potency was > 20.6 µM (inactive).

For `CC1(C)Cc2ccccc2-c2c1c(=O)n(-c1ccccc1)c1nnnn21`, the Potency is > 20.6 µM (inactive).

On to `O=C(Nc1ccccn1)c1ccc(=O)[nH]n1`, for which the Potency is > 20.6 µM (inactive).

In the case of `CCSc1nnc(NC(=O)NCC(F)(F)F)s1`, the Potency is > 20.6 µM (inactive).

`CCOc1ccc2nc(NC(NC(C)=O)(C(=O)OC)C(F)(F)F)sc2c1` (stereo not drawn): the Potency was > 20.6 µM (inactive).

As for `CCSc1nc(N)c2c3c(sc2n1)CCC3`, the Potency was > 20.6 µM (inactive).

In the case of `COc1ccccc1C1(CC(=O)N2CCOCC2)CCOC(C(C)C)C1` (stereo not drawn), the Potency is > 20.6 µM (inactive).

Take `O=CNC(=O)c1ccccc1C(=O)O`: the Potency was > 20.6 µM (inactive).

`CCOC(=O)c1c(C)n(C)c2ccc(OC)c(NC(=O)c3cccs3)c12`: the Potency was > 20.6 µM (inactive).

For `CCOC(=O)c1ccc(NC(=O)COc2ccccc2OC)cc1`, the Potency is > 20.6 µM (inactive).

Take `CCCCn1c2nc3ccccc3nc2c2c(=O)n(CC(C)C)cnc21`: the Potency is > 20.6 µM (inactive).

Consider `CCCSc1nc(C)c(CC(=O)OCC)c(=O)[nH]1`, for which the Potency was > 20.6 µM (inactive).

As for `C=C(C)C1Cc2c(C)nn(-c3nc(C)cc(C)n3)c2C1` (stereo not drawn), the Potency was > 20.6 µM (inactive).

For the molecule `CCOC(=O)c1cc2c(=O)n3cccc(C)c3nc2n(Cc2cccnc2)c1=N`, the Potency is > 20.6 µM (inactive).

As for `CN(C)/C=C1\N=C(c2cccs2)OC1=O`, the Potency is > 20.6 µM (inactive).

In the case of `COc1ccccc1Cn1c2nc3ccccc3nc2c2c(=O)n(CC(C)C)cnc21`, the Potency is > 20.6 µM (inactive).

For `O=C(CNC1=NCCC1)c1ccc2c(c1)OCCO2`, the Potency was > 20.6 µM (inactive).

As for `COc1cccc(C2/C(=C(/O)c3cnn(-c4ccccc4)c3C)C(=O)C(=O)N2CCN(C)C)c1OC` (stereo not drawn), the Potency was > 20.6 µM (inactive).

For `Clc1ccc(COc2ccccn2)c(Cl)c1`, the Potency is > 20.6 µM (inactive).

Consider `CCCNC1=C(C)C(=O)CC1`, for which the Potency was > 20.6 µM (inactive).

Consider `Cc1nc(N2CCOCC2)c(C#N)c2c1COC(C)(C)C2`, for which the Potency was > 20.6 µM (inactive).

With `COc1ccc(C(=O)N2CCC(N3CCN(c4ccccc4)CC3)CC2)cc1OC`, the Potency is > 20.6 µM (inactive).

For `COc1ccc(CNC(=O)[C@H](C)NC(=O)C2CCN(S(=O)(=O)c3ccc(C)cc3)CC2)cc1`, the Potency was > 20.6 µM (inactive).

With `Cc1cc(C)c(C#N)c(SCC(=O)NC2CC2)n1`, the Potency is > 20.6 µM (inactive).

In the case of `CC1(C2(O)CC(c3ccccc3)ON2)CCCCC1` (stereo not drawn), the Potency was > 20.6 µM (inactive).

As for `CCOC(=O)CNC(=O)CCCCCC(=O)NCC(=O)OCC`, the Potency was > 20.6 µM (inactive).

In the case of `Clc1cccc(-c2nn3c(COc4ccccc4)nnc3s2)c1`, the Potency was > 20.6 µM (inactive).

Regarding `CCN1C(=O)CC(N2CCN(c3ccc(OC)cc3)CC2)C1=O` (stereo not drawn), the Potency was > 20.6 µM (inactive).

Turning to `CC(C)C1Cc2c(C#N)c(N)sc(=S)c2CO1` (stereo not drawn), the Potency was > 20.6 µM (inactive).

Take `COc1ccc(N2C(=O)CC(N(Cc3ccc(S(N)(=O)=O)cc3)C(C)=O)C2=O)cc1` (stereo not drawn): the Potency was > 20.6 µM (inactive).

Take `N#Cc1c(N2CCOCC2)nc(-c2ccco2)c2c1CCCC2`: the Potency was > 20.6 µM (inactive).

Regarding `Cc1ccc(-c2nn(C)c(=O)c3ccccc23)cc1CNC(=O)CSc1nc2ccccc2o1`, the Potency was > 20.6 µM (inactive).

Take `Cn1c(=O)c2c(nc(Br)n2CCSc2ncccn2)n(C)c1=O`: the Potency was > 20.6 µM (inactive).

Turning to `CCCCCC(=O)N1CC2(CC)CN(C(=O)CCCCC)CC(CC)(C1)C2=O`, the Potency is > 20.6 µM (inactive).

On to `Cn1c(SCC(=O)N2CCOCC2)nnc1-c1cccc(NC(=O)c2ccccc2F)c1`, for which the Potency was > 20.6 µM (inactive).
